Results published in paper PMC10726135, “HNF4α isoforms regulate the circadian balance between carbohydrate and lipid metabolism in the liver”.
Whole data set: some 18,000 sequences, median “log2 normalized intensity” near 0.36, cut for the highest 2% near 7.3. This is one part of a sample in which the highest values are shown more often than they occur.

What follows are sequences tested against T1, HNF4alpha8 (COS-7 nuclear extract) (Homo sapiens, UniProt P41235-5 1-452) (assay: protein-binding microarray; COS-7 nuclear extract on double-stranded Agilent 4x180k PBM; binding buffer, salt, pH and temperature not given in the material; high values mean tight binding). Conditions: chain copies: 2; label: 3' end of strand 1 on the slide; dsDNA, one strand shown.
T1 sequence: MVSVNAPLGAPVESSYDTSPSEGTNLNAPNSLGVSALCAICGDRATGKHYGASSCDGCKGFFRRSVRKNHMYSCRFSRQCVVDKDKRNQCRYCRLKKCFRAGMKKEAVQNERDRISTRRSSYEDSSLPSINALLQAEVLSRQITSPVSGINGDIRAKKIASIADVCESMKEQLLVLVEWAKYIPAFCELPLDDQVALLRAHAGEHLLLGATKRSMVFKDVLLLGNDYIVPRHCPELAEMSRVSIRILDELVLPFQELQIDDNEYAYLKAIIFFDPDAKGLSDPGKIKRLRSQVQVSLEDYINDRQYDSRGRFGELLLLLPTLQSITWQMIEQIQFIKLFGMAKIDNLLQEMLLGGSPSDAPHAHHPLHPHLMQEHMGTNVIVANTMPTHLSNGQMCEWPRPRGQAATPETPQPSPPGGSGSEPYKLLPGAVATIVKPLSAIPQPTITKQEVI
In short: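 Double-stranded oligonucleotides of ~60 nt, representing ~44,000 test sequences in quadruplicate, made up a custom Agilent SurePrint G3 4x180k array. Nuclear extracts from COS-7 cells transiently transfected by CaPO4 with a human HNF4α isoform expression vector were applied, and bound HNF4α was imaged at 2-µm resolution on an Agilent G2565CA scanner. Binding signal refers to the background-corrected, normalized gProcessedSignal output of Agilent software.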

Sequence	binding signal
CTTTATACCTGTACGTTACTCTGTACCTCGGCCTAGGGAGATTAGAGTATCGGTCGA	1.8 log2 normalized intensity
GCCTCCATTAATTAACCTTTGAGCTGGGTGGCCTAGGGAGATTAGAGTATCGGTCGA	5.22 log2 normalized intensity
CTTTGACACAGGCGACCTTCGCTCGGCTCGGCCTAGGGAGATTAGAGTATCGGTCGA	4.27 log2 normalized intensity
TCACCATATCCCTGAGAGGCCAGTTTGACCGCCTAGGGAGATTAGAGTATCGGTCGA	3.28 log2 normalized intensity
ATCCCCTCCTGGACTTTGGTCTCATGGGCCGCCTAGGGAGATTAGAGTATCGGTCGA	7.4 log2 normalized intensity
TGCACATTCCCTCCAGCAGGGGATGCCCTTGCCTAGGGAGATTAGAGTATCGGTCGA	2.84 log2 normalized intensity
TAGAAGCAGTGGGACAAAGGTCACAGGAAAGCCTAGGGAGATTAGAGTATCGGTCGA	5.05 log2 normalized intensity
ACACACAATAAGGACTTTGGACCGTCTTGTGCCTAGGGAGATTAGAGTATCGGTCGA	8.19 log2 normalized intensity
AGAATGACCAGGAGTTTGGGATCAGACACGGCCTAGGGAGATTAGAGTATCGGTCGA	0.332 log2 normalized intensity
ATCTCCCAGTTCTTTTGACCTTTGCCTCATGCCTAGGGAGATTAGAGTATCGGTCGA	8.61 log2 normalized intensity
TTAGCCCAGTGAGACCCATTTTGGACTTTGGCCTAGGGAGATTAGAGTATCGGTCGA	7.42 log2 normalized intensity
GACACTTCCAGCCAAACCAGGTCATGCATTGCCTAGGGAGATTAGAGTATCGGTCGA	0.387 log2 normalized intensity
GTTTGCATTTTAACCTTTGGCTGGTAGAGCGCCTAGGGAGATTAGAGTATCGGTCGA	4.17 log2 normalized intensity
TAGGCATTGTCTTGAAAGATAAAGTGTCTCGCCTAGGGAGATTAGAGTATCGGTCGA	1.48 log2 normalized intensity
TTCTTCTGGTTCTGCAAGGCAACTGACCTTGCCTAGGGAGATTAGAGTATCGGTCGA	4.13 log2 normalized intensity
TTTATTTGAAGAAATGGTGGACTTTGTAGCGCCTAGGGAGATTAGAGTATCGGTCGA	6.52 log2 normalized intensity
CCCCCAAGGCATGGGACCTTTGCCCTTCTTGCCTAGGGAGATTAGAGTATCGGTCGA	6.71 log2 normalized intensity
CCGTCTCTCACCAAATCCCTGCCCACATCCGCCTAGGGAGATTAGAGTATCGGTCGA	2.23 log2 normalized intensity
CAAATAAACCTTTGACCAATTGACCCTATCGCCTAGGGAGATTAGAGTATCGGTCGA	4.69 log2 normalized intensity
CTGCTTCGGCCTTTGACCTCGTGATAACGAGCCTAGGGAGATTAGAGTATCGGTCGA	5.83 log2 normalized intensity
AAGCAAACAAAACACGGACTTTGAAGCTCCGCCTAGGGAGATTAGAGTATCGGTCGA	3 log2 normalized intensity
CCGTCCTGTCCTGGACTTTCCTTTGTTGGGGCCTAGGGAGATTAGAGTATCGGTCGA	2.84 log2 normalized intensity

Sequence	binding signal
GAGTTATCTTCCTCCCCCCTTGGCTACATGGCCTAGGGAGATTAGAGTATCGGTCGA	4.15 log2 normalized intensity
GGTGAAGGGGTCACCTCGCTCCCCTCCTGTGCCTAGGGAGATTAGAGTATCGGTCGA	1.02 log2 normalized intensity
TAGCTTTAGCCGGACTTTGTCCTTTGATTTGCCTAGGGAGATTAGAGTATCGGTCGA	7.5 log2 normalized intensity
AACTTTTCCATGTCCAAAGGTCTTCATGAGGCCTAGGGAGATTAGAGTATCGGTCGA	4.33 log2 normalized intensity
GTTGCCTGTGAGTCAGGTACCTGCTTCTGCGCCTAGGGAGATTAGAGTATCGGTCGA	0.609 log2 normalized intensity
CTGGTTCTGCAAGGCAACTGACCTTTGGATGCCTAGGGAGATTAGAGTATCGGTCGA	8.71 log2 normalized intensity
ATTCAGCATTGCTTGGGAGCAGTCCTTGGGGCCTAGGGAGATTAGAGTATCGGTCGA	-0.959 log2 normalized intensity
ATCAGAGCTGGATGTGAGTTATGACTACTTGCCTAGGGAGATTAGAGTATCGGTCGA	0.62 log2 normalized intensity
TTATCATGTGGTATTAACATGTAAATATGAGCCTAGGGAGATTAGAGTATCGGTCGA	1.36 log2 normalized intensity
GTCATAATTTGATCCAGTGTGCAAATGTGTGCCTAGGGAGATTAGAGTATCGGTCGA	2.05 log2 normalized intensity
TATTTGGATAATGTGCCCTTTGTACCTGGGGCCTAGGGAGATTAGAGTATCGGTCGA	7.72 log2 normalized intensity
TCCTCTTCCCTACCCCCTGGGAGTAACCTGGCCTAGGGAGATTAGAGTATCGGTCGA	3.13 log2 normalized intensity
TGGAGCATGACCCTTTGCAGGTGGGAGAGGGCCTAGGGAGATTAGAGTATCGGTCGA	0.928 log2 normalized intensity
CCCTCAGAGCTCAGATGAACTTTGCCTTAGGCCTAGGGAGATTAGAGTATCGGTCGA	6.28 log2 normalized intensity
ATTCCCTTTCTCCTCCCCTCCCCTCCCCCCGCCTAGGGAGATTAGAGTATCGGTCGA	6.78 log2 normalized intensity
ATGTGGTCAAAACTTTGTTTGAGTTCCAAAGCCTAGGGAGATTAGAGTATCGGTCGA	1.01 log2 normalized intensity
CTTTCTATCAGCTCTCCGTGGACTTTGCCCGCCTAGGGAGATTAGAGTATCGGTCGA	9.95 log2 normalized intensity
TACTGAAAATGACCTTTGTTCCCTGCACTTGCCTAGGGAGATTAGAGTATCGGTCGA	7.89 log2 normalized intensity
TCTGGGATGTTGGGAGGAGTGGACTTTGATGCCTAGGGAGATTAGAGTATCGGTCGA	6.84 log2 normalized intensity
AATGCGCAGAATTTCTTTTAATGTGTGCTTGCCTAGGGAGATTAGAGTATCGGTCGA	0.136 log2 normalized intensity
CCCCCCAAGTTGAAGCCATCCTCCCACCTCGCCTAGGGAGATTAGAGTATCGGTCGA	5.73 log2 normalized intensity
CTCAAAGTCTAACCCAACTAAGAACACAGTGCCTAGGGAGATTAGAGTATCGGTCGA	1.24 log2 normalized intensity

Sequence	binding signal
TCTTCCTAGGCAATCCCATGACCTTTGTACGCCTAGGGAGATTAGAGTATCGGTCGA	9.08 log2 normalized intensity
GGACTGTGACCCCACCTCTCAGACAGAGCTGCCTAGGGAGATTAGAGTATCGGTCGA	3.8 log2 normalized intensity
GGACTTTGAACCTTGGGTCTGTAATCTCACGCCTAGGGAGATTAGAGTATCGGTCGA	7.84 log2 normalized intensity
TATTGAGAAGAAACCTTTGCCCAACAGGATGCCTAGGGAGATTAGAGTATCGGTCGA	2.13 log2 normalized intensity
AAAGATGTTTAAATAGTGATAATGGATGGCGCCTAGGGAGATTAGAGTATCGGTCGA	0.702 log2 normalized intensity
GGCTCCCTGGGGTTAAAATGTTTACTGAAGGCCTAGGGAGATTAGAGTATCGGTCGA	0.937 log2 normalized intensity
GAGCACTCATTCCTATTCGGTGCTGACCTTGCCTAGGGAGATTAGAGTATCGGTCGA	3.97 log2 normalized intensity
GGCAGGCTTCGAAAAATGGGTCTGGGATGTGCCTAGGGAGATTAGAGTATCGGTCGA	0.36 log2 normalized intensity
AGACTTTTTTTTTCTTAATTGCCCTTTGCCGCCTAGGGAGATTAGAGTATCGGTCGA	5.04 log2 normalized intensity
AGGGATTTCAGTGCCCTCATAAGAGACTTTGCCTAGGGAGATTAGAGTATCGGTCGA	2.22 log2 normalized intensity
ACCTTTATCTGATCAGAAATGTTTGGAATTGCCTAGGGAGATTAGAGTATCGGTCGA	1.84 log2 normalized intensity
CGACCTTTGCTCCCGACTCTGAGGCTCCATGCCTAGGGAGATTAGAGTATCGGTCGA	5.96 log2 normalized intensity
TTAAGAACTGGAGTAAAGGTCACTCTTGCTGCCTAGGGAGATTAGAGTATCGGTCGA	3.94 log2 normalized intensity
CTTATAAATCTTCAACTGGAGGATAAAGTTGCCTAGGGAGATTAGAGTATCGGTCGA	1.09 log2 normalized intensity
TGTCCCTCCTGACCTTTGGACTTGATAGAGGCCTAGGGAGATTAGAGTATCGGTCGA	9.7 log2 normalized intensity
CCACTGCGACCTTTGCCCTCCCTAAATCCAGCCTAGGGAGATTAGAGTATCGGTCGA	7.84 log2 normalized intensity
AGGGACTTTGATCTTCTTACCCCTTTGCTGGCCTAGGGAGATTAGAGTATCGGTCGA	3.3 log2 normalized intensity
AACTTTGTTTGAGTTCCAAAGTCCATGTTCGCCTAGGGAGATTAGAGTATCGGTCGA	7.61 log2 normalized intensity
ACCTCCTGGGCCCAAGTGCTCCTCCCCATCGCCTAGGGAGATTAGAGTATCGGTCGA	3.58 log2 normalized intensity
TTAGGATGACCTTTAGATTCTTACAGGCAAGCCTAGGGAGATTAGAGTATCGGTCGA	4.57 log2 normalized intensity
TTGTGAGTCCAAAGGTCAGCCGGGGAAGGTGCCTAGGGAGATTAGAGTATCGGTCGA	7.55 log2 normalized intensity
AGCTACTAGCAAATCTGCCCAACCTTTGCCGCCTAGGGAGATTAGAGTATCGGTCGA	2.1 log2 normalized intensity

Sequence	binding signal
GAATCAATGCCTGATTCCAAAGTCCACTTTGCCTAGGGAGATTAGAGTATCGGTCGA	7.71 log2 normalized intensity
GTGTGTGGCCTGCACAGTTGCACAATGTCAGCCTAGGGAGATTAGAGTATCGGTCGA	0.815 log2 normalized intensity
GGAGGAGACTTTGACCTCTGCTAGGTTTGGGCCTAGGGAGATTAGAGTATCGGTCGA	5.5 log2 normalized intensity
ATTAACTAACCTTTGAACCAGATGGCCCTCGCCTAGGGAGATTAGAGTATCGGTCGA	4.3 log2 normalized intensity
TCAGAGCTTGAAAAGTCTTTCTGCCAAAGTGCCTAGGGAGATTAGAGTATCGGTCGA	0.513 log2 normalized intensity
AAGACTTTGGACTTTGGACCTGAGGCTTTTGCCTAGGGAGATTAGAGTATCGGTCGA	10.3 log2 normalized intensity
TTATCATTACTTCTCAACTGATATGGCTCTGCCTAGGGAGATTAGAGTATCGGTCGA	0.393 log2 normalized intensity
CCTGCAAGGACAAAGGTCATGTTTTCAAACGCCTAGGGAGATTAGAGTATCGGTCGA	6.34 log2 normalized intensity
TCCCTGAAGGCCAGGCAGCACAATTTGTGTGCCTAGGGAGATTAGAGTATCGGTCGA	-0.959 log2 normalized intensity
CTGTGCTTTGTTTACTTAACCTTTGATCATGCCTAGGGAGATTAGAGTATCGGTCGA	7.84 log2 normalized intensity
CCATATCACATTTTAAGGTCTGGCATTCTTGCCTAGGGAGATTAGAGTATCGGTCGA	1.1 log2 normalized intensity
ATCGCCCTTTGAGGAGGCCTTTCCTGACCCGCCTAGGGAGATTAGAGTATCGGTCGA	3.43 log2 normalized intensity
CCTAAATCTAAGCTGGACTTTGAACTTCATGCCTAGGGAGATTAGAGTATCGGTCGA	9.68 log2 normalized intensity
CAGAAGTCATGTCTCATTGCCCCTTGAGCTGCCTAGGGAGATTAGAGTATCGGTCGA	3.87 log2 normalized intensity
TTCTTTTTTTTTTTTTTTTTTTTTTGAGATGCCTAGGGAGATTAGAGTATCGGTCGA	3.08 log2 normalized intensity
TCTTTCAGTGTTGACCTTTGAACATTTCTTGCCTAGGGAGATTAGAGTATCGGTCGA	8.97 log2 normalized intensity
GTGAACCTTTGTCCCGTTATGGCACCAAGAGCCTAGGGAGATTAGAGTATCGGTCGA	1.55 log2 normalized intensity
CCCGGACCAGGCCGGGTCACGTGGGTCCAGGCCTAGGGAGATTAGAGTATCGGTCGA	3.63 log2 normalized intensity
GATTGGACTTTGGCCTGTGAATCCACATTCGCCTAGGGAGATTAGAGTATCGGTCGA	6.47 log2 normalized intensity
